Bioassay records from PubChem BioAssay.
Compounds with a hit are over-represented: about 1.8% of the library has one in this group of screens.
Rtt109 HAT inh – inhibitors of C. albicans Rtt109/Vps75 HAT, primary screen, biochemical, ThioGlo CoA-SH fluorescence, plate reader | Histone acetyltransferase RTT109 (Candida albicans (strain SC5314 / ATCC MYA-2876)), … | purified Rtt109/Vps75, 4 h | AID 540336, 2011 | inhibition, % at 34.9 µM | 330,000 compounds, 0.16% hits;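 active = inhibition of at least 50% in every replicate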
NOD2-RIPK2 inh – NOD2-RIPK2 binding disruptors in cells, primary screen, fluorescence, CHO cells, BLA complementation | CCF4 ratio | inhibition, % at 4.98 µM | 360,000 compounds, 0.38% hits | AID 624267, 2012; in the data active = inhibition above about 21%;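 note: 0% = vehicle only and 100% = reference blocker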
LANA-H2B inh – blockers of LANA interaction with H2A/H2B – biochemical, FP readout, HTS, primary screen; cell-free LANA-H2A/H2B peptide, fluorescence polarization; inhibition, % (no concentration beside the values); 320,000 compounds, 0.6% hits; AID 2629, 2010; in the data active = inhibition mostly above about 10%, no sharp cut-off; inactive = mostly below about 6.7%
TLR9-MyD88 block – inhibitors of TLR9-MyD88 association in cells, primary screen, cell-based, CHO, BLA complementation, fluorescence | Toll-like receptor 9 (Homo sapiens) + Myeloid differentiation primary response protein … | CCF4 FRET ratio | inhibition, % at 4.98 µM | 340,000 compounds, 0.21% hits;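 active = inhibition above the mean over all tested compounds plus 3 SD, cut at about 21% in these data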;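 note: 0% = DMSO only wells and 100% = clavulanate BLA inhibitor control wells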
TLR4-MyD88 BLA – inhibitors of TLR4-MyD88 association in cells, primary screen, cell-based, HeLa CL3-4, BLA complementation, FRET ratio; Toll-like receptor 4 (Homo sapiens) + Myeloid differentiation primary response protein …; inhibition, % at 8.4 µM; 200,000 compounds, 0.18% hits; HeLa CL3-4 TLR4/MyD88 BLA complementation; in the data active = inhibition above about 25%;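 note: 0% = vehicle and 100% = reference inhibitor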
m5-HT2A agonist – mouse Htr2a agonists via beta-arrestin recruitment, primary screen, cell-based, luminescence | activation, % at 7.6 µM | 360,000 compounds, 0.66% hits | 5-hydroxytryptamine receptor 2A (Mus musculus), P35363 | CHO-K1 mHTR2A beta-arrestin complementation; percent of 30 µM serotonin response;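 active = activation above a run cutoff, the mean activation of all tested compounds plus 3 SD, cut at about 14% in these data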;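 note: 0% = plate median of compound wells and 100% = 30 µM serotonin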
* = called active by the depositor; ? = inconclusive; · = no result given; + = active, no number; ! = not active in a repeat.

SMILES	Rtt109 HAT inh	NOD2-RIPK2 inh	LANA-H2B inh	TLR9-MyD88 block	TLR4-MyD88 BLA	m5-HT2A agonist
COCCCN1C(=O)C(CC(=O)NCCN2CCOCC2)CC(C(=O)N(C(C)C)C(C)C)=C1C (stereo unspecified)	·	-3.7	·	·	·	3.8
Cc1ccccc1C(=O)NC(NC(=S)Nc1ccc(S(N)(=O)=O)cc1)C(Cl)(Cl)Cl (stereo unspecified)	58.3*	1.3	-4.5	-0.5	6.2	-0.7
COCCNC(=O)C1=C(N)C(C(=O)Nc2ccc(C)c(S(=O)(=O)N3CCCCC3)c2)SC1=Nc1ccc(C)cc1C (stereo unspecified)	57.8*	-4.4	-2.1	-4.4	8.1	-0.9
COCCCn1c(=NC(C)=O)c(C#N)cc2c(=O)n3cccc(C)c3nc21	·	-1.0	-6.0	·	·	1.4
COc1ccc(CCNC(=O)C2CCC(C(C)(C)C)CC2)cc1OC (stereo unspecified)	-1.8	-0.2	57.8*	0.7	·	5.3
COc1ccc(/C=C(/C(=O)c2cccs2)N2C=CC=CC2=C(C#N)C#N)cc1	9.2	0.1	·	15.4	-4.9	-0.8
Cc1cc(-c2ccccc2)nc2c(Br)c(=O)[nH]n12	?	6.8	13.1*	9.3	11.9	2.4
Cc1nn(CC(=O)Nc2ccc3c(c2)OCO3)c(C)c1Cl	-3.2	-9.7	-1.1	-21.5	·	-1.2
COC(=O)C1=C(C)N(c2ccc(C)c(C)c2)/C(=C/c2ccco2)C1=O	-2.8	-3.1	-0.9	3.3	0.9	18.3*
C=CCC[C@H](Cc1ccc(F)cc1)C(=O)O[C@H](CNC(=O)[C@@H](CC=C)CC(=O)N(CCO)Cc1ccccc1)c1ccccc1	-4.1	-1.7	71.3*	-10.1	·	-3.3
COC(=O)CC1=C(C(=O)OC)C(c2cc(OC)c(OC)cc2OC)C(C#N)=C(N)O1 (stereo unspecified)	1.1	-9.4	14.2*	2.5	-3.2	-0.4
Cc1ccccc1N/C(=N/S(=O)(=O)c1ccccc1)c1ccc(F)cc1	6.3	-0.9	4.5	2.1	·	4.4
Cc1ccccc1/C=C1\Oc2ccccc2C1=O	4.9	2.6	56.6*	-8.0	·	4.5
O=C(N/N=C/c1sc2ccccc2c1O)c1cccc2ccccc12	11.7	14.5	+	17.4	6.8	-1.2
O=C(O)COc1ccccc1O	60.2*	-6.3	-1.0	1.9	-4.6	1.0
C[C@H](O)[C@@H]1C(=O)N2CCc3c([nH]c4ccccc34)[C@@H]2C[C@@H]1N(C)S(=O)(=O)c1ccccc1	·	-1.9	·	-2.3	·	3.5
COc1cc(Cc2cnc(N)nc2N)cc(OC)c1OC	15.2	-3.6	16.3*!	-5.0	6.5	-2.1
COc1ccc(OC)c(NC(=O)c2nc3ccccc3s2)c1	-31.2	0.3	1.1	-3.4	-0.1	2.3
Cc1ccc(S(=O)(=O)N2CCN(C(=O)COC(=O)/C=C/c3ccccc3)CC2)c(C)c1	5.4	-2.7	·	6.2	·	6.9
CCCCCN(C(=O)CCC(=O)OCC(=O)c1ccc(C(C)CC)cc1)c1c(N)n(CCCC)c(=O)[nH]c1=O (stereo unspecified)	3.2	7.8	-10.4	8.0	·	14.2
CCC1(c2ccccc2)NC(=O)N(CC(=O)NNC(=O)c2ccc(F)cc2)C1=O (stereo unspecified)	3.2	2.4	·	-2.5	·	-3.0
COCC(=O)N1CCC(Oc2ccc(C(=O)N(C)CCCC3CCCC3)cc2)CC1	16.1	-18.5	15.9*	-0.6	·	1.1
COc1ccc(N2C(=O)c3ccc(C(=O)Nc4ccccc4O)cc3C2=O)cc1	-0.6	3.8	15.1*	-10.1	·	9.9
COC(=O)[C@@]1(Sc2ccc(C)cc2)CC(=O)N[C@@H]1c1ccc(Br)cc1	·	4.3	·	·	·	3.3
O=C(Nc1ccc(F)cc1)N1CCN(c2nc3ccccc3s2)CC1	4.8	6.3	3.4	-7.7	-6.2	23.5*
SMILES	Rtt109 HAT inh	NOD2-RIPK2 inh	LANA-H2B inh	TLR9-MyD88 block	TLR4-MyD88 BLA	m5-HT2A agonist
CCOc1ccc(C(=O)NC(C)C2COc3ccccc3O2)cc1 (stereo unspecified)	2.4	-4.2	35.7*	6.2	10.8	-4.7
O=C(O)c1cccc(Nc2ccc3nonc3c2[N+](=O)[O-])c1	2.9	1.6	0.8	-10.2	·	-2.3
COc1ccc2oc(C(=O)Nc3ccccn3)c(C)c2c1	0.5	0.1	1.6	-7.0	·	-0.5
C[C@H](CO)N1C[C@H](C)[C@@H](CN(C)C(=O)c2ccc3ccn(C)c3c2)OCc2cn(nn2)CCCC1=O	·	-1.8	·	3.4	·	-1.8
Cc1ccc(N(CC(=O)N2CCCCCC2)S(C)(=O)=O)cc1	·	-4.4	·	-2.9	·	3.0
N#Cc1c(NC(=O)c2cnccn2)sc2c1CCCC2	-19.8	-6.5	19.3*	1.5	2.2	-3.5
CCCCOn1c(C)c(C(C)=O)c2c3no[n+]([O-])c3ccc21	-0.3	4.0	12.8*	-2.1	-13.2	-0.2
COc1ccc(C(=O)/C=C/c2ccc(O)cc2)c(O)c1CC=C(C)C	-4.5	3.4	2.9	5.2	-6.0	-12.8
COc1ccc(-c2ccc3c(c2)S(=O)(=O)c2cccc(C(=O)NC[C@@H]4CCCO4)c2C3=O)cc1OC	-2.8	4.9	-0.7	-7.0	·	14.7*
COC(=O)C[C@@H]1CC[C@@H](NC(=O)Nc2cc(F)ccc2F)[C@@H](CO)O1	·	2.6	·	·	·	-6.4
CCN(CC)c1ccc2cc(-c3nnc(-c4ccccc4)o3)c(=O)oc2c1	-5.1	11.9	1.9	10.2	8.3	-3.7
Cc1cc(NC(=O)c2cc(-c3ccco3)on2)nn1Cc1ccc(Cl)cc1	0.7	-6.9	15.0*	-10.5	1.7	-0.3
O=C(CC1SC(N2CCOCC2)=NC1=O)Nc1ccc(Cl)c(C(F)(F)F)c1 (stereo unspecified)	-1.6	0.0	21.8*	2.7	·	-13.0
O=C(Oc1cc2oc(=O)cc(-c3ccccc3)c2cc1Cl)C1CCCCC1	-64.2	28.6*	1.0	17.1	20.1	0.3
O=S1(=O)CC(N2CCN(CCO)CC2)CN1Cc1cn(Cc2cccc(C(F)(F)F)c2)nn1 (stereo unspecified)	·	6.0	·	·	·	1.4
O=C(/C=C/Nc1ccccc1)c1ccccc1	4.2	-5.0	-0.9	-6.6	-5.6	-1.2
O=C(/C=C/Nc1ccccc1)c1ccc(Cl)cc1Cl	2.8	-1.4	5.1*	7.3	·	-2.0
NCc1csc(NC(=O)Nc2cccc(C(F)(F)F)c2)n1	·	2.3	·	·	·	-11.5
CCNc1c(NS(=O)(=O)c2ccc(F)c(Cl)c2)c(=O)oc2ccccc12	-14.1	9.9	0.2	2.7	·	2.9
